# Source: publication PMC8384837, “Expanding the binding specificity for RNA recognition by a PUF domain”
# How the values were obtained:
# Experiment in all cases: yeast three-hybrid, YBZ-1, SC-Leu-His + 0.5 mM 3-AT, 4 days
# Details in all cases: tags: N-Gal4 AD-HA kept; label: inside an RPR1-promoter hybrid RNA with tandem MS2 sites; ssRNA
# PUM1 PUF domain R1-KTE = PUM1 PUF domain R1-KTE (Homo sapiens, UniProt Q14671 828-1176, S863K;R864T;Q867E)
# Outline: (§1)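 A centromeric plasmid in strain YBZ-1 co-expressed Pumilio-1 PUF domain libraries, randomized at the three base-contacting residues of each repeat, with matching RNA elements; the strain carries a LexA–MS2 coat fusion and a HIS3 reporter. After four days on SC-Leu (input) or SC-Leu-His + 0.5 mM 3-AT (selection), the repeat regions were PCR-amplified and Illumina-sequenced. The interaction score is the log change in variant frequency from input to selection, using log2 and a pseudocount of 1 where absent.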
# PUM1 PUF domain R1-SGE = PUM1 PUF domain R1-SGE (Homo sapiens, UniProt Q14671 828-1176, R864G;Q867E)
# Outline: as §1
# PUM1 PUF domain R3-LSN = PUM1 PUF domain R3-LSN (Homo sapiens, UniProt Q14671 828-1176, C935L;R936S;Q939N)
# Outline: as §1
# PUM1 PUF domain R4-ARS = PUM1 PUF domain R4-ARS (Homo sapiens, UniProt Q14671 828-1176, N971A;H972R;Q975S)
# Outline: as §1
# PUM1 PUF domain R4-CPG = PUM1 PUF domain R4-CPG (Homo sapiens, UniProt Q14671 828-1176, N971C;H972P;Q975G)
# Outline: as §1
# PUM1 PUF domain R3-YCD = PUM1 PUF domain R3-YCD (Homo sapiens, UniProt Q14671 828-1176, C935Y;R936C;Q939D)
# Outline: as §1
# PUM1 PUF domain R3-TCD = PUM1 PUF domain R3-TCD (Homo sapiens, UniProt Q14671 828-1176, C935T;R936C;Q939D)
# Outline: as §1
# PUM1 PUF domain R5-RGT = PUM1 PUF domain R5-RGT (Homo sapiens, UniProt Q14671 828-1176, C1007R;R1008G;Q1011T)
# Outline: as §1
# PUM1 PUF domain R8-RFE = PUM1 PUF domain R8-RFE (Homo sapiens, UniProt Q14671 828-1176, N1122R;Y1123F;Q1126E)
# Outline: as §1
# PUM1 PUF domain R8-NWE = PUM1 PUF domain R8-NWE (Homo sapiens, UniProt Q14671 828-1176, Y1123W;Q1126E)
# Outline: as §1
# PUM1 PUF domain R8-PWY = PUM1 PUF domain R8-PWY (Homo sapiens, UniProt Q14671 828-1176, N1122P;Y1123W;Q1126Y)
# Outline: as §1
# PUM1 PUF domain R8-YYR = PUM1 PUF domain R8-YYR (Homo sapiens, UniProt Q14671 828-1176, N1122Y;Q1126R)
# Outline: as §1
# PUM1 PUF domain R8-SYN = PUM1 PUF domain R8-SYN (Homo sapiens, UniProt Q14671 828-1176, N1122S;Q1126N)
# Outline: as §1
# PUM1 PUF domain R7-RSL = PUM1 PUF domain R7-RSL (Homo sapiens, UniProt Q14671 828-1176, S1079R;N1080S;E1083L)
# Outline: as §1
# PUM1 PUF domain R7-RGL = PUM1 PUF domain R7-RGL (Homo sapiens, UniProt Q14671 828-1176, S1079R;N1080G;E1083L)
# Outline: as §1
# PUM1 PUF domain R4-VRT = PUM1 PUF domain R4-VRT (Homo sapiens, UniProt Q14671 828-1176, N971V;H972R;Q975T)
# Outline: as §1
# PUM1 PUF domain R3-VRV = PUM1 PUF domain R3-VRV (Homo sapiens, UniProt Q14671 828-1176, C935V;Q939V)
# Outline: as §1
# PUM1 PUF domain R3-SPW = PUM1 PUF domain R3-SPW (Homo sapiens, UniProt Q14671 828-1176, C935S;R936P;Q939W)
# Outline: as §1
# PUM1 PUF domain R3-SPD = PUM1 PUF domain R3-SPD (Homo sapiens, UniProt Q14671 828-1176, C935S;R936P;Q939D)
# Outline: as §1
# PUM1 PUF domain R2-VYL = PUM1 PUF domain R2-VYL (Homo sapiens, UniProt Q14671 828-1176, N899V;Q903L)
# Outline: as §1
# PUM1 PUF domain R1-SGE, sequence (Q14671 828-1176 R864G/Q867E): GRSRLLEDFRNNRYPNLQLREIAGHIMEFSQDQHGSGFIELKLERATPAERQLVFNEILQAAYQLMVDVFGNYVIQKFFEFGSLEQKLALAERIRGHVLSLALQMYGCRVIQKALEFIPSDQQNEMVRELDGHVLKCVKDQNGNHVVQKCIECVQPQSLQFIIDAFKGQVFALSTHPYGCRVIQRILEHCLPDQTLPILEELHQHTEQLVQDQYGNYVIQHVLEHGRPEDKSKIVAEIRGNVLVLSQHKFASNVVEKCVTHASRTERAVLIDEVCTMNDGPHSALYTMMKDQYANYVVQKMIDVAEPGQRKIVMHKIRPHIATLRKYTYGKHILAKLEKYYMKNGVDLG
# PUM1 PUF domain R4-CPG, sequence (Q14671 828-1176 N971C/H972P/Q975G): as the sequence (Q14671 828-1176 R864G/Q867E) above, with G37R, E40Q, N144C, H145P, Q148G counted along it
# PUM1 PUF domain R4-ARS, sequence (Q14671 828-1176 N971A/H972R/Q975S): as the sequence (Q14671 828-1176 R864G/Q867E) above, with G37R, E40Q, N144A, H145R, Q148S counted along it
# PUM1 PUF domain R8-YYR, sequence (Q14671 828-1176 N1122Y/Q1126R): as the sequence (Q14671 828-1176 R864G/Q867E) above, with G37R, E40Q, N295Y, Q299R counted along it
# PUM1 PUF domain R8-NWE, sequence (Q14671 828-1176 Y1123W/Q1126E): as the sequence (Q14671 828-1176 R864G/Q867E) above, with G37R, E40Q, Y296W, Q299E counted along it
# PUM1 PUF domain R3-LSN, sequence (Q14671 828-1176 C935L/R936S/Q939N): as the sequence (Q14671 828-1176 R864G/Q867E) above, with G37R, E40Q, C108L, R109S, Q112N counted along it
# PUM1 PUF domain R7-RGL, sequence (Q14671 828-1176 S1079R/N1080G/E1083L): as the sequence (Q14671 828-1176 R864G/Q867E) above, with G37R, E40Q, S252R, N253G, E256L counted along it
# PUM1 PUF domain R7-RSL, sequence (Q14671 828-1176 S1079R/N1080S/E1083L): as the sequence (Q14671 828-1176 R864G/Q867E) above, with G37R, E40Q, S252R, N253S, E256L counted along it
# PUM1 PUF domain R8-RFE, sequence (Q14671 828-1176 N1122R/Y1123F/Q1126E): as the sequence (Q14671 828-1176 R864G/Q867E) above, with G37R, E40Q, N295R, Y296F, Q299E counted along it
# PUM1 PUF domain R2-VYL, sequence (Q14671 828-1176 N899V/Q903L): as the sequence (Q14671 828-1176 R864G/Q867E) above, with G37R, E40Q, N72V, Q76L counted along it
# PUM1 PUF domain R1-KTE, sequence (Q14671 828-1176 S863K/R864T/Q867E): as the sequence (Q14671 828-1176 R864G/Q867E) above, with S36K, G37T counted along it
# PUM1 PUF domain R4-VRT, sequence (Q14671 828-1176 N971V/H972R/Q975T): as the sequence (Q14671 828-1176 R864G/Q867E) above, with G37R, E40Q, N144V, H145R, Q148T counted along it
# PUM1 PUF domain R3-YCD, sequence (Q14671 828-1176 C935Y/R936C/Q939D): as the sequence (Q14671 828-1176 R864G/Q867E) above, with G37R, E40Q, C108Y, R109C, Q112D counted along it
# PUM1 PUF domain R3-SPD, sequence (Q14671 828-1176 C935S/R936P/Q939D): as the sequence (Q14671 828-1176 R864G/Q867E) above, with G37R, E40Q, C108S, R109P, Q112D counted along it
# PUM1 PUF domain R8-SYN, sequence (Q14671 828-1176 N1122S/Q1126N): as the sequence (Q14671 828-1176 R864G/Q867E) above, with G37R, E40Q, N295S, Q299N counted along it
# PUM1 PUF domain R3-TCD, sequence (Q14671 828-1176 C935T/R936C/Q939D): as the sequence (Q14671 828-1176 R864G/Q867E) above, with G37R, E40Q, C108T, R109C, Q112D counted along it
# PUM1 PUF domain R3-VRV, sequence (Q14671 828-1176 C935V/Q939V): as the sequence (Q14671 828-1176 R864G/Q867E) above, with G37R, E40Q, C108V, Q112V counted along it
# PUM1 PUF domain R3-SPW, sequence (Q14671 828-1176 C935S/R936P/Q939W): as the sequence (Q14671 828-1176 R864G/Q867E) above, with G37R, E40Q, C108S, R109P, Q112W counted along it
# PUM1 PUF domain R8-PWY, sequence (Q14671 828-1176 N1122P/Y1123W/Q1126Y): as the sequence (Q14671 828-1176 R864G/Q867E) above, with G37R, E40Q, N295P, Y296W, Q299Y counted along it
# PUM1 PUF domain R5-RGT, sequence (Q14671 828-1176 C1007R/R1008G/Q1011T): as the sequence (Q14671 828-1176 R864G/Q867E) above, with G37R, E40Q, C180R, R181G, Q184T counted along it
sequence,measurement,setting,value
GGCUAGAACUAGUGGAUCCCCCGGCGCCCGGCGGCUCGAGCCCGGGUAAGUGUAAAUCGUCUGCAUGCCGCCGGGCGCCAUGCCUGCAGGUCGACUCUAGAAAACAUG,binding signal,PUM1 PUF domain R1-KTE,4.3 log2 enrichment (interaction score)
same,binding signal,PUM1 PUF domain R1-SGE,1.55 log2 enrichment (interaction score)
GGCUAGAACUAGUGGAUCCCCCGGCGCCCGGCGGCUCGAGCCCGGGUAAGUGUAAUUAGUCUGCAUGCCGCCGGGCGCCAUGCCUGCAGGUCGACUCUAGAAAACAUG,binding signal,PUM1 PUF domain R3-LSN,2.89 log2 enrichment (interaction score)
GGCUAGAACUAGUGGAUCCCCCGGCGCCCGGCGGCUCGAGCCCGGGUAAGUGUAUAUAGUCUGCAUGCCGCCGGGCGCCAUGCCUGCAGGUCGACUCUAGAAAACAUG,binding signal,PUM1 PUF domain R4-ARS,2.12 log2 enrichment (interaction score)
same,binding signal,PUM1 PUF domain R4-CPG,3.14 log2 enrichment (interaction score)
GGCUAGAACUAGUGGAUCCCCCGGCGCCCGGCGGCUCGAGCCCGGGUAAGUGUACAUAGUCUGCAUGCCGCCGGGCGCCAUGCCUGCAGGUCGACUCUAGAAAACAUG,binding signal,PUM1 PUF domain R4-ARS,3.28 log2 enrichment (interaction score)
same,binding signal,PUM1 PUF domain R4-CPG,2.44 log2 enrichment (interaction score)
GGCUAGAACUAGUGGAUCCCCCGGCGCCCGGCGGCUCGAGCCCGGGUAAGUGUAAGUAGUCUGCAUGCCGCCGGGCGCCAUGCCUGCAGGUCGACUCUAGAAAACAUG,binding signal,PUM1 PUF domain R3-YCD,3.96 log2 enrichment (interaction score)
same,binding signal,PUM1 PUF domain R3-LSN,4.28 log2 enrichment (interaction score)
same,binding signal,PUM1 PUF domain R3-TCD,4.9 log2 enrichment (interaction score)
GGCUAGAACUAGUGGAUCCCCCGGCGCCCGGCGGCUCGAGCCCGGGUAAGUGUCAAUAGUCUGCAUGCCGCCGGGCGCCAUGCCUGCAGGUCGACUCUAGAAAACAUG,binding signal,PUM1 PUF domain R5-RGT,5.24 log2 enrichment (interaction score)
GGCUAGAACUAGUGGAUCCCCCGGCGCCCGGCGGCUCGAGCCCGGGUAAGCGUAAAUAGUCUGCAUGCCGCCGGGCGCCAUGCCUGCAGGUCGACUCUAGAAAACAUG,binding signal,PUM1 PUF domain R8-RFE,3.87 log2 enrichment (interaction score)
same,binding signal,PUM1 PUF domain R8-NWE,1.64 log2 enrichment (interaction score)
same,binding signal,PUM1 PUF domain R8-PWY,2.57 log2 enrichment (interaction score)
same,binding signal,PUM1 PUF domain R8-YYR,5.94 log2 enrichment (interaction score)
same,binding signal,PUM1 PUF domain R8-SYN,2.66 log2 enrichment (interaction score)
GGCUAGAACUAGUGGAUCCCCCGGCGCCCGGCGGCUCGAGCCCGGGUAAGUGUAAAUUGUCUGCAUGCCGCCGGGCGCCAUGCCUGCAGGUCGACUCUAGAAAACAUG,binding signal,PUM1 PUF domain R1-SGE,3.87 log2 enrichment (interaction score)
GGCUAGAACUAGUGGAUCCCCCGGCGCCCGGCGGCUCGAGCCCGGGUAAGUCUAAAUAGUCUGCAUGCCGCCGGGCGCCAUGCCUGCAGGUCGACUCUAGAAAACAUG,binding signal,PUM1 PUF domain R7-RSL,2.11 log2 enrichment (interaction score)
same,binding signal,PUM1 PUF domain R7-RGL,1.29 log2 enrichment (interaction score)
GGCUAGAACUAGUGGAUCCCCCGGCGCCCGGCGGCUCGAGCCCGGGUAAGUGUAAAUAGUCUGCAUGCCGCCGGGCGCCAUGCCUGCAGGUCGACUCUAGAAAACAUG,binding signal,PUM1 PUF domain R8-RFE,2.4 log2 enrichment (interaction score)
same,binding signal,PUM1 PUF domain R8-NWE,2.9 log2 enrichment (interaction score)
same,binding signal,PUM1 PUF domain R4-VRT,4.25 log2 enrichment (interaction score)
same,binding signal,PUM1 PUF domain R3-VRV,3.29 log2 enrichment (interaction score)
same,binding signal,PUM1 PUF domain R4-ARS,4.61 log2 enrichment (interaction score)
same,binding signal,PUM1 PUF domain R4-CPG,4.34 log2 enrichment (interaction score)
same,binding signal,PUM1 PUF domain R3-SPW,3.13 log2 enrichment (interaction score)
same,binding signal,PUM1 PUF domain R8-YYR,5.34 log2 enrichment (interaction score)
same,binding signal,PUM1 PUF domain R3-SPD,3.36 log2 enrichment (interaction score)
GGCUAGAACUAGUGGAUCCCCCGGCGCCCGGCGGCUCGAGCCCGGGUAAGUUUAAAUAGUCUGCAUGCCGCCGGGCGCCAUGCCUGCAGGUCGACUCUAGAAAACAUG,binding signal,PUM1 PUF domain R7-RSL,3.53 log2 enrichment (interaction score)
same,binding signal,PUM1 PUF domain R7-RGL,3.07 log2 enrichment (interaction score)
GGCUAGAACUAGUGGAUCCCCCGGCGCCCGGCGGCUCGAGCCCGGGUAAGUGUAAAAAGUCUGCAUGCCGCCGGGCGCCAUGCCUGCAGGUCGACUCUAGAAAACAUG,binding signal,PUM1 PUF domain R2-VYL,2.41 log2 enrichment (interaction score)
GGCUAGAACUAGUGGAUCCCCCGGCGCCCGGCGGCUCGAGCCCGGGUAAGUGUAAAUGGUCUGCAUGCCGCCGGGCGCCAUGCCUGCAGGUCGACUCUAGAAAACAUG,binding signal,PUM1 PUF domain R1-SGE,5.2 log2 enrichment (interaction score)
